Source: PubChem BioAssay
This is a sample that favours compounds with a hit; in the whole collection about 1.2% have one here.
NPR1 activator = GC-A (human) enzyme activation; P16066; HEK293 GC-A cells, cGMP TR-FRET, EC30 ANP; 0% at EC30 ANP, 100% saturating ANP; activation, % at 10 µM; 0.14% of 370,000 active; AID 1671463; in the data active = activation above about 40%
NPR2 activator = GC-B (human) receptor activation; HEK293-GC-B cells, CNP EC30, cGMP TR-FRET; 0% at EC30 CNP, 100% saturating CNP; 0.11% of 370,000 active; P20594; AID 1920062; activation, % at 10 µM;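 active = activation at 10 µM reaching about 35% in either raw or pattern-adjusted values, limit read from the data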
PLC-beta3 inh = PLC-beta3 (human) inhibition, primary screen; Q01970; Purified PLC-beta3, fluorogenic substrate, fluorescence; inhibition, % at 12.2 µM; 0.18% of 370,000 active; AID 720704; in the data active = inhibition above about 11%
Target sequence (Q01970 whole entry, looked up): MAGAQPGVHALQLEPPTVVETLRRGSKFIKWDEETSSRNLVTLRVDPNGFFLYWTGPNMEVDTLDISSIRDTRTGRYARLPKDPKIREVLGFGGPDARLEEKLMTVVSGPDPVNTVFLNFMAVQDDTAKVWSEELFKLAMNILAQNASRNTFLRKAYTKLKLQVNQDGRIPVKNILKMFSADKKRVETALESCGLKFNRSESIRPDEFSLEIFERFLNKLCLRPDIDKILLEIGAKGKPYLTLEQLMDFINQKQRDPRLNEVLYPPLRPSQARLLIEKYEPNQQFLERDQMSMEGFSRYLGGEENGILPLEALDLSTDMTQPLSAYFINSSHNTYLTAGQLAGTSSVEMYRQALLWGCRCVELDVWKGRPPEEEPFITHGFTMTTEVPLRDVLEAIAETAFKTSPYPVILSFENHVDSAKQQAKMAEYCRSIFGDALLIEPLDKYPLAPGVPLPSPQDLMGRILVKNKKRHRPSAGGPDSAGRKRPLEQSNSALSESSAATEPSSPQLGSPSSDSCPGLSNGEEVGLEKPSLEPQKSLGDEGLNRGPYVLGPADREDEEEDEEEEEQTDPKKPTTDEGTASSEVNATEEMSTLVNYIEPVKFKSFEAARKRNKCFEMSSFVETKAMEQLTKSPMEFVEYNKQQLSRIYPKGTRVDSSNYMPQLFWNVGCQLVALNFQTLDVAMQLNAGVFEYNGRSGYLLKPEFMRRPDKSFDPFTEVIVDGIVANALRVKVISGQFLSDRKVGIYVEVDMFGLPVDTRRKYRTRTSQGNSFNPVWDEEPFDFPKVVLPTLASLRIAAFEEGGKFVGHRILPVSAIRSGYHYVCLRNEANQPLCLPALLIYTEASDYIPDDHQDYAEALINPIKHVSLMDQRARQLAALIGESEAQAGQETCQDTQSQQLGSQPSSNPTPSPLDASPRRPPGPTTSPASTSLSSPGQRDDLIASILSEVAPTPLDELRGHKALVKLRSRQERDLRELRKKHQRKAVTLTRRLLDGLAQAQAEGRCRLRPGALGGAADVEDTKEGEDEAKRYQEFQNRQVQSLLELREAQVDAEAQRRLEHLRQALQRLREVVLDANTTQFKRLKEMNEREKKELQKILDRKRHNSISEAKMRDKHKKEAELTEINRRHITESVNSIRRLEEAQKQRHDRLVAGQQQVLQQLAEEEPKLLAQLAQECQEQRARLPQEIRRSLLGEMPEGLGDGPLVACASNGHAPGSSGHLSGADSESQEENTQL
PLC-gamma1 inh = inhibitors of human phospholipase C gamma1 | P19174 | purified PLC-gamma1, fluorogenic substrate, fluorescence | inhibition, % at 12.2 µM | 0.84% of 370,000 active | AID 720700
PLCgamma1 ctr = PLC-gamma1 inhibition, counter-screen for PLC-beta3 hits. shares compounds with PLC-gamma1 inh. purified PLC-gamma1, fluorogenic substrate, fluorescence. inhibition, % at 12.3 µM. 3.1% of 3,300 active. AID 743258
PLCbeta3 conf = human PLC-beta3 inhibition, confirmation; shares compounds with PLC-gamma1 inh; purified PLC-beta3, fluorogenic substrate fluorescence; inhibition, % at 12.3 µM; 1% of 3,300 active; AID 743261; in the data active = inhibition above about 11%
Of the large screens only hits and unclear results are named; the others gave an inactive call (follow-up assays come after a bar, where shown). Cut-off read from the data, not from the text of the source, unless noted: active = inhibition above about 9.5%; inactive = the rest.

CC(=O)c1ccc(OCc2ccc(Oc3c(Cl)cccc3[N+](=O)[O-])cc2)cc1	none
CC(NC(=O)c1ccco1)c1nc(-c2ccccc2)no1 (stereo not drawn)	none
O=C(CNc1ccccc1)Nc1ccc(F)cc1	none
Cc1c(C(=O)OCC(=O)c2c(N)n(CC(C)C)c(=O)n(C)c2=O)oc2ccccc12	PLC-beta3 inh 46.1 | PLCgamma1 ctr inactive | PLCbeta3 conf inactive
O=C(c1ccc([N+](=O)[O-])o1)N1CCN(c2nc3c(F)cc(F)cc3s2)CC1	PLC-gamma1 inh 15 | PLCgamma1 ctr inactive | PLCbeta3 conf inactive
O=C(Cn1cccc1)N1CCN(C(c2ccccc2)c2ccccc2)CC1	none
COC(=O)CN(n1cnnc1)S(=O)(=O)c1ccccc1Cl	PLC-gamma1 inh 10 | PLCgamma1 ctr inactive | PLCbeta3 conf inactive
S=c1[nH]nc(-c2ccncc2)n1/N=C/C(Cl)=C\c1ccccc1	none
Cc1ccc(CNC(=O)CN(c2cccc([N+](=O)[O-])c2)S(=O)(=O)c2ccccc2)cc1	none
O=C(OCc1ccccc1)N1CCC2CC1c1ccc(N3CCN(Cc4ccccc4)CC3)cc12 (stereo not drawn)	PLC-beta3 inh 14 | PLCgamma1 ctr inactive | PLCbeta3 conf inactive
Cc1nn(CC(=O)N(C)Cc2ccc(F)cc2)c(C)c1[N+](=O)[O-]	none
CCC12CN(C(=O)c3ccc([N+](=O)[O-])cc3)CC(CC)(CN(C(=O)c3ccc([N+](=O)[O-])cc3)C1)C2=O	none
CCn1c(=O)cc(OCC(=O)NCc2ccco2)c2ccccc21	PLC-gamma1 inh 12 | PLCgamma1 ctr inactive | PLCbeta3 conf inactive
O=C(COC(=O)c1cccc(S(=O)(=O)N2CCCCCC2)c1)Nc1ccccc1C(F)(F)F	none
C1=CC2CC1CC2CN1CCN(Cc2ccccc2)CC1 (stereo not drawn)	none
CN(NS(C)(=O)=O)c1ncc(C(F)(F)F)cc1Cl	none
O=C1c2cc(CO)cc(O)c2C(=O)c2c(O[C@@H]3OC(CO)[C@@H](O)[C@@H](O)[C@@H]3O)cccc21 (stereo partly drawn)	none
Cc1ccc(S(=O)(=O)CCC(=O)Nc2nc(-c3ccncc3)cs2)cc1	PLC-gamma1 inh 13 | PLCgamma1 ctr inactive | PLCbeta3 conf inactive
CCN(Cc1ccccc1)C(=O)Cn1cc2c(n1)CCCC2	PLC-gamma1 inh 10 | PLCgamma1 ctr inactive | PLCbeta3 conf inactive
O=c1[nH]c2cccnc2n1-c1cccc([N+](=O)[O-])c1	none
O=C(CCNC(=O)c1ccccc1Cl)Nc1ccc2c(c1)OCO2	PLC-gamma1 inh 11 | PLCgamma1 ctr inactive | PLCbeta3 conf inactive
CCN(c1ccccc1C)S(=O)(=O)c1cc2c3c(c1)CCC(=O)N3CCC2	none
CCOC(=O)c1cc(-c2csc(Nc3c(C)cc(C)cc3C)n2)on1	PLC-gamma1 inh 9.8 | PLCgamma1 ctr inactive | PLCbeta3 conf inactive
O=C(COC(=O)c1cccnc1Cl)Nc1ccc2c(c1)OCO2	none
Cc1ccccc1CN1CCN(S(=O)(=O)c2cccc3nsnc23)CC1	none
O=C(Nc1ccc(F)cc1)c1ccc2nsnc2c1	none
COC1CCN(C(=O)c2ccc(OC3CCN(Cc4ccccn4)CC3)cc2)CC1	PLC-gamma1 inh 10.1 | PLCgamma1 ctr inactive | PLCbeta3 conf inactive
O=C(COC(=O)/C=C/c1ccccc1[N+](=O)[O-])Nc1ccc(OCc2ccccc2)cc1	none
CCN(CC(=O)NC1CCS(=O)(=O)C1)C(=O)COc1ccccc1-c1ccccc1 (stereo not drawn)	none
COCCCNC(=O)c1cc(Cc2ccccc2)sc1N	none
O=C1OC[C@H]2CCCC[C@@H](CO)ON12	PLC-gamma1 inh 9.6 | PLCgamma1 ctr inactive | PLCbeta3 conf inactive
CCn1cc(/C=C(\NC(=O)c2ccc(OC)cc2)C(=O)NCCCn2ccnc2)c2ccccc21	none
CCN(CC)C(=O)c1[nH]cnc1C(=O)N[C@H](C)c1ccccc1	PLC-beta3 inh 14 | PLCgamma1 ctr inactive | PLCbeta3 conf inactive
CC1CCCN(c2nc(NCc3ccco3)nc(N)c2[N+](=O)[O-])C1 (stereo not drawn)	PLC-gamma1 inh 16 | PLCgamma1 ctr inactive | PLCbeta3 conf inactive
O=C(NCc1ccccc1)C1=C[C@H](c2ccc(C(F)(F)F)cc2)C[C@H](OCc2ccc(CO)cc2)O1	PLC-beta3 inh 13.9 | PLCgamma1 ctr inactive | PLCbeta3 conf inactive
c1ccc(-n2nnnc2OCCOc2nnnn2-c2ccccc2)cc1	PLC-gamma1 inh 14 | PLCgamma1 ctr inactive | PLCbeta3 conf inactive
O=C(Nc1cnn(Cc2ccc(F)cc2)c1)c1cnccn1	none
COc1cc2c(=O)n(Cc3ccccc3)c(=O)n(CC(=O)NCC3CCCO3)c2cc1OC (stereo not drawn)	none
N=C(N)SCc1cn(-c2ccccc2)nc1-c1ccc(Br)cc1	PLC-gamma1 inh 9.5 | PLCgamma1 ctr inactive | PLCbeta3 conf inactive
CC1CCCCC1NC(=O)c1cccc(NC2=NC3CS(=O)(=O)CC3S2)c1 (stereo not drawn)	PLC-gamma1 inh 10.0 | PLCgamma1 ctr inactive | PLCbeta3 conf inactive
CCOC(=O)C1CCCN(C(=O)c2cccc(S(=O)(=O)N(Cc3ccccc3)c3ccccc3OC)c2)C1 (stereo not drawn)	PLC-gamma1 inh 9.7 | PLCgamma1 ctr inactive | PLCbeta3 conf inactive
O=C(NCc1ccccc1F)C1CCCN1C(=O)NCc1ccccc1 (stereo not drawn)	PLC-beta3 inh 13.5 | PLCgamma1 ctr inactive | PLCbeta3 conf inactive
CC(C)COP(=O)(CNC(=O)CN1C(=O)c2ccccc2S1(=O)=O)OCC(C)C	PLC-gamma1 inh 9.8 | PLCgamma1 ctr inactive | PLCbeta3 conf inactive
CCOC(=O)c1csc(N)n1	none
COc1cc(-n2c(C)cc(O)cc2=O)ccc1Cl	none
CC(C)(C)c1nc(NCCN2CCOCC2)c2nnn(Cc3ccccc3Cl)c2n1	none
O=C(NCc1cccc(C(F)(F)F)c1)C1CC2Cn3c(nc4ccccc43)C2N1Cc1ccccc1 (stereo not drawn)	PLC-beta3 inh 12 | PLCgamma1 ctr inactive | PLCbeta3 conf inactive
Cc1ccoc1C(=O)NCc1occc1C(=O)O	none
COc1ccc(NC(=O)Nc2ccc3c(c2)C(=O)N([C@H](C)CO)C[C@H](C)[C@@H](CN(C)S(=O)(=O)c2cccs2)O3)cc1	PLC-gamma1 inh 11.4 | PLCgamma1 ctr inactive | PLCbeta3 conf inactive
CCOC(=O)/C(C#N)=C1/C=CN(c2ccccc2)C=N1	PLC-gamma1 inh 11 | PLCgamma1 ctr inactive | PLCbeta3 conf inactive
OC(COC1CCCCC1)CN1CCN(c2ccccc2)CC1 (stereo not drawn)	PLC-gamma1 inh 13 | PLCgamma1 ctr inactive | PLCbeta3 conf inactive
NCCCn1c(C(=O)c2cc(Cl)c(N)c(Cl)c2)c2ccc(C(F)(F)F)cc2[n+]1[O-]	none
Fc1ccccc1N1CCN(CC2CC3C=CC2C3)CC1 (stereo not drawn)	PLC-beta3 inh 11, PLC-gamma1 inh 12 | PLCgamma1 ctr inactive | PLCbeta3 conf inactive
CCN1CCN(c2nc(N)c([N+](=O)[O-])c(Nc3ccc(C)cc3)n2)CC1	PLC-gamma1 inh 13.1 | PLCgamma1 ctr inactive | PLCbeta3 conf inactive
Fc1ccccc1NC(=S)N1CCN(c2ccccn2)CC1	PLC-gamma1 inh 10 | PLCgamma1 ctr inactive | PLCbeta3 conf inactive
COC(=O)c1cccc(NC(=O)C(C)N2C(=O)c3ccccc3C2=O)c1 (stereo not drawn)	PLC-gamma1 inh 10 | PLCgamma1 ctr inactive | PLCbeta3 conf inactive
Cc1cc(C)n(/N=C/c2ccco2)c(=O)c1C#N	none
Cc1cccc2c(N=NC(=O)C(C)n3cnc4ccccc4c3=O)c(O)[nH]c12 (stereo not drawn)	none
